An excerpt weighted towards active compounds, which were near 21% of everything screened.
NS1 function inh: influenza NS1 inhibition | 270,000 compounds, 0.4% hits | AID 2326 | Potency, µM (highest dose often 46.1 µM); calls by dose curve; further: actives are rising curves; nearly all actives have a fitted effect of over 50% in size
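A cell-based growth assay was used: compounds that relieve NS1-induced slow growth of budding yeast raise OD600. Assay medium was yeast nitrogen base with ammonium sulphate and -URA supplement, pH 6.0, with 2% galactose.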
Pf growth 96h: P. falciparum growth inhibition at 96 hour, primary screen for plastid delayed-death inhibitors; 320,000 compounds, 6.9% hits; Potency, µM (highest dose often 28.7 µM), usual class: inhibitors; P. falciparum luciferase reporter growth, 96 h; AID 504834
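Parasite growth measured via integrated firefly luciferase reporter in P. falciparum. Infected erythrocytes at 2% hematocrit, 0.05% parasitemia final were treated 96 hours at 37 C under 5% CO2, and luminescence was read.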
Pf growth 48h: inhibits P. falciparum growth in the first generation, 48 h. P. falciparum luciferase growth in erythrocytes, 48 h. Potency, µM (highest dose often 28.7 µM), hits mostly inhibitors. 310,000 compounds, 5.9% hits. AID 504832
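Erythrocytes infected with P. falciparum carrying an integrated firefly luciferase reporter (2% hematocrit, 0.1% parasitemia final) were exposed to compounds in RPMI 1640 with 0.5% Albumax at 37 C, 5% CO2. Growth inhibition was scored as reduced luminescence.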
SARS PLP yeast: blocks SARS-CoV papain-like protease in a yeast assay | S. cerevisiae expressing SARS-CoV PLpro, growth rescue | Potency, µM (top dose mostly 32.9 µM), most hits filed as activators | 330,000 compounds, 0.19% hits | AID 485353; calls by dose curve; further: nearly all actives have a fitted effect of over 55% in size
CHX counter: affects cycloheximide protein synthesis inhibition readout, counter-screen | cell reporter, cycloheximide protein synthesis inhibition counterscreen | max response, % | 300,000 compounds, 12% hits | AID 2314; in the data active means max response mostly above about 13%, no sharp cut-off; inactive means mostly below about 14%; further: read at 38.3 µM for the half of the compounds with a filed dose
Shiga inhibitor: blocks Shiga toxin action in Vero cells; inhibition, % at 38.7 µM; Vero cells, Shiga toxin protein synthesis inhibition reporter; 290,000 compounds, 9.2% hits; in the data active means inhibition mostly above about 28%, no sharp cut-off; inactive means mostly below about 43%
A number is an active result; [ ] = dose if it differs, or a comment. Unless noted, the call rests on the fitted dose curve; in most records, active means well fitted inhibition curve with a large enough effect; inconclusive means small, poorly fitted or top-dose-only effect, or another doubt; inactive means no such curve, though single readings can be large or run the other way.

For CCN1C(=O)NC(=O)/C(=C\c2ccc(N3CCOCC3)cc2OC)C1=O the results were NS1 function inh inactive, Pf growth 96h inactive, Pf growth 48h inactive, SARS PLP yeast inactive, CHX counter 66.9 and Shiga inhibitor 55.8.
For O=C(NCCc1ccccc1)c1ccc(Br)o1 the results were NS1 function inh inactive, Pf growth 96h inactive, Pf growth 48h inactive, SARS PLP yeast inactive, CHX counter 46 and Shiga inhibitor 83.
COCCCn1c(SCc2ccccc2)nc2cc(OC)c(OC)cc2c1=N was read as NS1 function inh inactive, Pf growth 96h inconclusive, Pf growth 48h 13µM, SARS PLP yeast inactive, CHX counter inactive and Shiga inhibitor inactive.
Cn1c(N)c(C(=O)COC(=O)CCCc2c[nH]c3ccccc23)c(=O)n(C)c1=O was read as NS1 function inh inactive, Pf growth 96h inconclusive, SARS PLP yeast inactive, CHX counter inactive and Shiga inhibitor inactive.
For CCCn1c(SCC(=O)Nc2ccc(OC)cc2)nnc1-c1ccncc1 the results were NS1 function inh inactive, Pf growth 96h inactive, SARS PLP yeast inactive, CHX counter inactive and Shiga inhibitor inactive.
`Cc1ccc(-c2ccc(C(=O)NCc3ccccc3)o2)c2ccccc12` gave NS1 function inh inactive, Pf growth 96h 10.4µM, Pf growth 48h inconclusive, SARS PLP yeast inactive, CHX counter inactive and Shiga inhibitor inactive.
`CC/C(=C\C=C\[C@@H]1C=C[C@@H]2CCC[C@H]2[C@@H]1C(=O)c1ccc[nH]1)[C@@H]1O[C@@H]([C@@H](C)C(=O)O)CC[C@@H]1C` gave NS1 function inh inactive, Pf growth 96h inconclusive, Pf growth 48h 2.6µM, SARS PLP yeast inactive, CHX counter inactive and Shiga inhibitor inactive.
`Oc1ccccc1C1C=C(c2ccc3c(c2)OCO3)NC(c2ccc(F)c(Br)c2)N1` (stereo not drawn) gave CHX counter 36.1 and Shiga inhibitor 99.7.
Screening COCc1nnc(NC(=O)c2sc3ccccc3c2Cl)s1 returned NS1 function inh inactive, Pf growth 96h inconclusive, Pf growth 48h inactive, SARS PLP yeast inactive, CHX counter 43.5 and Shiga inhibitor 91.4.
CCOC(=O)Cc1c(C)nc2c(-c3ccc(Cl)cc3)c(C)nn2c1C was read as NS1 function inh inactive, Pf growth 96h inactive, Pf growth 48h inconclusive, SARS PLP yeast inactive, CHX counter inactive and Shiga inhibitor inactive.
CCCCNC(=O)COC(=O)c1c2c(nc3ccccc13)/C(=C/c1cccs1)CC2 was read as NS1 function inh inconclusive, Pf growth 96h inconclusive, Pf growth 48h inactive, SARS PLP yeast inactive, CHX counter 52 and Shiga inhibitor 104.
Screening CN(C)/C=C1\Cc2ccccc2C1=O returned NS1 function inh inactive, Pf growth 96h inactive, Pf growth 48h inactive, SARS PLP yeast inactive, CHX counter 46 and Shiga inhibitor 113.
For COc1ccc(CNC(=O)[C@H](C)N2C(=O)N3CCc4c([nH]c5ccccc45)[C@@]3(C)C2=O)cc1OC the results were NS1 function inh inactive, Pf growth 96h 8.3µM, Pf growth 48h inconclusive, SARS PLP yeast inactive, CHX counter inactive and Shiga inhibitor inactive.
For Cc1cc(N/N=C/c2ccccc2)nc(N2CCOCC2)n1 the results were NS1 function inh inactive, Pf growth 96h inactive, Pf growth 48h inactive, SARS PLP yeast inactive, CHX counter 19.0 and Shiga inhibitor inactive.
`C=CCn1c(=O)c(CCC(=O)Nc2ccc(N3CCOCC3)cc2)nc2cc(C(F)(F)F)ccc21` gave NS1 function inh inactive, Pf growth 96h inconclusive, Pf growth 48h inconclusive, SARS PLP yeast inactive, CHX counter inactive and Shiga inhibitor inactive.
For CCOc1nc(Nc2ccc(-c3nc4ccccc4o3)cc2)nc(N2CCOCC2)n1 the results were NS1 function inh inactive.
Screening Nc1nnnn1CCO returned NS1 function inh inactive.
COc1cc(CCCN2C(N)=NC[C@@H]2Cc2ccccc2)cc(OC)c1OC was read as NS1 function inh inactive, Pf growth 96h 9.3µM, Pf growth 48h 9.3µM, SARS PLP yeast inactive, CHX counter inactive and Shiga inhibitor inactive.
Screening COc1ccc(CNC(=O)C2CC(c3cccc([N+](=O)[O-])c3)=NO2)cc1 (stereo not drawn) returned NS1 function inh inactive, Pf growth 96h inactive, Pf growth 48h inactive, SARS PLP yeast inactive, CHX counter 36 and Shiga inhibitor 38.
N=C1c2ccccc2CN1NC(=O)c1ccccc1 was read as NS1 function inh inactive, Pf growth 96h inactive, Pf growth 48h inactive, SARS PLP yeast inactive, CHX counter inactive and Shiga inhibitor inactive.
For COc1ccc(C(=O)CCNc2ccc(F)cc2)cc1 the results were NS1 function inh inactive, Pf growth 96h inactive, Pf growth 48h inactive, SARS PLP yeast inactive, CHX counter 28 and Shiga inhibitor 82.
For Cc1ccc(CC(=O)N/N=C/c2ccc(OC(=O)c3ccc([N+](=O)[O-])cc3)cc2)cc1 the results were NS1 function inh inactive, Pf growth 96h inconclusive, Pf growth 48h inactive, SARS PLP yeast inactive, CHX counter inactive and Shiga inhibitor inactive.
For O=C(Nc1ccc(C(=O)NC2CCCCC2)cc1)c1cccnc1 the results were NS1 function inh inactive, Pf growth 96h inconclusive, Pf growth 48h inactive, SARS PLP yeast inactive, CHX counter inactive and Shiga inhibitor inactive.
`N/C(=N\OC(=O)CCCc1ccccc1)c1ccccc1` gave NS1 function inh inactive, Pf growth 96h inactive, Pf growth 48h inactive, SARS PLP yeast inactive, CHX counter 31 and Shiga inhibitor inactive.
For O=C(Nc1sc2c(c1C(=O)O)CCCC2)c1ccc(Cl)cc1 the results were NS1 function inh inactive, Pf growth 96h inactive, Pf growth 48h inactive, SARS PLP yeast inactive, CHX counter 18.8 and Shiga inhibitor inactive.
CCN(Cc1cc2cc(OC)ccc2[nH]c1=O)C(=O)c1ccncc1 was read as NS1 function inh inactive, Pf growth 96h 9.28µM, Pf growth 48h inactive, SARS PLP yeast inactive, CHX counter inactive and Shiga inhibitor inactive.
CCCNC(=S)NCCN1CCCCC1 was read as NS1 function inh inactive, Pf growth 96h inactive, Pf growth 48h inactive, SARS PLP yeast inactive, CHX counter inactive and Shiga inhibitor inactive.
O=C(COC(=O)c1n[nH]c2ccccc12)NCCc1ccccc1 was read as SARS PLP yeast inactive.
For CCCCCn1c(-c2ccco2)nc2nc3ccccc3nc21 the results were NS1 function inh inactive, Pf growth 96h inconclusive, Pf growth 48h inconclusive, SARS PLP yeast inactive, CHX counter 9.2 and Shiga inhibitor inactive.

Source: PubChem
